Measured values reported in the supplement of paper PMC3334620.
The full ranking holds about 33,000 sequences; the median of “E-score (-0.5 to 0.5)” is about -0.017, and the highest 2% start at about 0.3. The full list was thinned out, with the highest values kept by preference.

biological target: T1, Sut1 (UniProt P53032); assay: PBM E-score (8-mer binding enrichment) (E-score (-0.5 to 0.5)); higher = stronger / more preferred TF binding; conditions: protein concentration: 200 nM; construct: GST-full length
T1 sequence: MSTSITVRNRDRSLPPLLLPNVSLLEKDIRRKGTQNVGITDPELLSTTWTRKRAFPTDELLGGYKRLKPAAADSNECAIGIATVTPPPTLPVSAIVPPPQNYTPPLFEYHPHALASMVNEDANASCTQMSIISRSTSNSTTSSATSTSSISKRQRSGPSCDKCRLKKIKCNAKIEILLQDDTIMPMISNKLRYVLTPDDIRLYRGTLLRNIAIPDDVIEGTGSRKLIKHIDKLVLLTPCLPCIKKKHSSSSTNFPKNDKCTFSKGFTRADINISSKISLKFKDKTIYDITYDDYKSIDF
Protocol: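 Universal 'all 10-mer' protein binding microarrays (Agilent AMADID 015681) probed with GST-tagged S. cerevisiae TFs (full-length or DBD) made by in vitro transcription/translation (PURExpress), about 100-200 nM. Bound TF was detected with fluorescent anti-GST. Each ungapped 8-mer (which stands for itself and its reverse complement) is scored by the PBM enrichment score (E-score), a modified Wilcoxon-Mann-Whitney statistic from -0.5 to +0.5, computed with the Universal PBM Analysis Suite. Scale: above 0.35 generally sequence-specific binding.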

Sequence	PBM E-score
GACGCTAC	-0.101
ATACCGGA	0.326
AGTTTAAA	0.335
CGGTACTC	-0.0748
AGGACATA	-0.0903
CCCTAACA	0.071
GCGACTTA	-0.106
GTTAAAGA	0.0511
CGGGCCCG	0.316
ACGGAGAG	0.247
GGCCCGCA	-0.113
AGGAATAC	-3e-05
GAATTTTA	0.251
GGCCGGAC	0.302
GATATTGA	0.234
ATCTGGTG	-0.015
CTCATCCA	-0.124
CTGACCTC	-0.121
AATATTAA	0.263
GACTAATA	0.196
ACCCCGGG	0.347
AACCGTCA	-0.0173
TAATAATA	0.282
CAGCTCCA	-0.0491
ACTCCCTG	-0.173

Sequence	PBM E-score
CAGACTGC	-0.135
ACTCATCG	0.0167
GCTCAAGA	-0.148
TAGCCGGA	0.282
ATATCGGA	0.331
AAGGAGTG	-0.0821
ATAGTCCC	-0.206
CATTTCAA	0.275
GAATCGGA	0.376
GATTGAAA	0.303
GGAGTCTA	0.182
ACCCAGGA	-0.13
ATCTGCAC	-0.145
CCTCCGCC	-0.221
TGCTTCAA	0.0485
CCCGTAGA	-0.245
AGCCGGAT	0.125
CTGGAGCC	-0.204
GTTCGACA	-0.0722
AATTGGAT	0.131
AGTTATAA	0.155
GTCGGAAA	0.355
AGCGGACG	-0.118
AAGCTCCC	-0.156
ATATTCAG	0.04

Sequence	PBM E-score
ATTCCGGG	0.295
CTCCGAAG	0.457
TAATATTA	0.313
CAAGAGAA	0.0231
AGAACAGC	-0.0298
ATTCCGTA	0.296
ACTATATC	0.209
CTCGGAAA	0.19
AATATACA	0.29
CACTCACG	-0.0637
AACCAACC	-0.178
GCTCGGAA	0.165
CCGAGTAG	0.112
CGTCCGAC	-0.14
AAAGTTCA	-0.00163
ACCGGCAA	-0.198
ATAACGGC	0.00713
ACCGGAAT	0.204
AATTTCGG	0.242
CGCTGCGA	-0.153
AAATAATG	0.297
ATACCGGG	0.0371
AGTCCGCA	0.441
CGGACTCA	0.429
AATCCGGG	0.103

Sequence	PBM E-score
AAACGGGA	0.159
AATGATAA	0.299
CAGTTGGG	-0.207
CGATTCCG	0.314
CGCCGGGA	-0.203
TCGGATAA	0.318
ACGGACCA	0.277
ATCGGAGG	0.0998
CGGGAGCA	-0.0121
TATCGGAA	0.26
AAAGTTTA	0.203
ACGGAACA	0.229
ATCCGGCA	-0.166
CATATTAA	0.183
CATATATA	0.299
GAATCGGC	0.0753
AGGAGAGA	-0.0542
ACTCGGGC	-0.0385
GCTACTCA	0.0293
CTCGGATA	0.126
AATCGGAG	0.396
CGTGAAGA	-0.026
CGGACCTA	0.42
ATTAATAA	0.265
CCCAACGC	-0.103

Sequence	PBM E-score
CCCGTCCA	-0.198
GGGAGTAA	0.0687
GGCAATTA	0.0911
CTAACGGA	0.305
AGAGTTAA	0.0656
AGGACTTA	-0.0276
CGTCTCGA	-0.113
GGATTTCA	0.117
AGTACTCC	0.325
ACGGAGCG	0.2
CGGAATAA	0.306
ATCCGGAT	0.257
ACTACTCC	0.226
AAATTATC	0.281
CCTTCGGC	-0.233
AGATTTAA	0.00422
AGCCTAAC	-0.192
AGCGTCAT	-0.0756
GGTCCGAA	0.437
TGTTTAAA	0.111
GAAAAACA	0.125
CCGACACC	-0.0623
ACGCGGCC	-0.273
AAGCATTC	0.0319
ATTCCGCG	0.18

Sequence	PBM E-score
ATTCCGGA	0.42
AAGATTCA	0.137
CATCTCCA	-0.036
AAGAAATA	0.177
ATTTCGAC	0.0327
CAATATGA	0.181
ACTCGGAT	0.0613
CGACTTAC	-0.0195
ACTGTGAC	-0.142
GAACCGTA	-0.234
CTAATAAC	0.14
AAGTTGCG	0.108
GCCCAAAA	-0.0622
AAACGCGC	-0.123
CAGTTGAA	-0.00817
CGGACTCC	0.475
TCCTTCCA	-0.243
AATTCCAA	0.21
TCCGAACA	0.399
CGCTCCCA	-0.0881
ATTAGATG	0.303
CGGACATA	0.433
CGATCCTC	-0.124
AGCTCGGC	-0.00249
GACCCGTC	-0.239

Sequence	PBM E-score
CTCGGACA	0.354
GTTATAAA	0.303
AGAATACA	0.117
AGTTAATA	0.331
AACGCTGT	-0.0573
CGGACAAC	0.309
GGAATGAA	0.166
ATTCCCTA	0.11
GGTTAATA	0.163
TACTCCAA	-0.0372
CTAATAAA	0.197
CAGAAATC	0.0914
ATATCTCC	0.341
AGTTTACA	0.106
CTATTAAA	0.0826
GTCCGCTA	0.258
AAGATGGC	-0.0118
CAAAATTG	0.0231
ATTGCGAC	0.0862
GATATATC	0.183
AATCTCCC	-0.268
ACTTCGGA	0.397
